From PubChem BioAssay AID1159580 (chemical genetic matrix, 2015)
Among all 5,500 compounds or so, about 2,000 (36%) were called active. Inconclusive results (about 18%) are left out. Rule as the data show it: active = normalized growth mostly below about 0.91 (no sharp cut-off); inconclusive = no clear call, values can overlap the other calls; inactive = mostly above about 0.92. Some of the results follow.

Experiment: chemical genetic growth profiling, strain panel (AID 1159580);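 also: tested at 20 µM; growth read once vehicle control cultures reached saturation at 30 °C; 1 = growth at the plate median or of vehicle wells; lower values mean less growth of the strain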
Conditions: growth OD
[1] = S. cerevisiae deletion strains, locus YAL013W, strain DEP1, stronger effect = lower value
[2] = S. cerevisiae deletion strains, locus YBR229C, strain ROT2, stronger effect = lower value
[3] = S. cerevisiae deletion strains, locus YDL101C, strain DUN1, stronger effect = lower value
[4] = S. cerevisiae deletion strains, locus YDR150W, strain NUM1, stronger effect = lower value
[5] = S. cerevisiae deletion strains, locus YEL061C, strain CIN8, stronger effect = lower value
[6] = S. cerevisiae deletion strains, locus YGR078C, strain PAC10, stronger effect = lower value
[7] = S. cerevisiae deletion strains, locus YHR030C, strain SLT2, stronger effect = lower value
[8] = S. cerevisiae deletion strains, locus YHR087W, strain rtc3, stronger effect = lower value
[9] = S. cerevisiae deletion strains, locus YJL187C, strain SWE1, stronger effect = lower value
[10] = S. cerevisiae deletion strains, locus YJR043C, strain POL32, stronger effect = lower value
[11] = S. cerevisiae deletion strains, locus YJR075W, strain HOC1, stronger effect = lower value
[12] = S. cerevisiae deletion strains, locus YKL190W, strain CNB1, stronger effect = lower value
[13] = S. cerevisiae deletion strains, locus YLR039C, strain RIC1, stronger effect = lower value
[14] = S. cerevisiae deletion strains, locus YLR058C, strain SHM2 (second series), stronger effect = lower value
[15] = S. cerevisiae deletion strains, locus YLR085C, strain ARP6, stronger effect = lower value
[16] = S. cerevisiae deletion strains, locus YLR262C, strain YPT6, stronger effect = lower value
[17] = S. cerevisiae deletion strains, locus YML094W, strain GIM5, stronger effect = lower value
[18] = S. cerevisiae deletion strains, locus YMR219W, strain ESC1, stronger effect = lower value
[19] = S. cerevisiae deletion strains, locus YMR263W, strain SAP30, stronger effect = lower value
[20] = S. cerevisiae deletion strains, locus YNL153C, strain GIM3, stronger effect = lower value
[21] = S. cerevisiae deletion strains, locus YNL298W, strain CLA4 (second series), stronger effect = lower value
[22] = S. cerevisiae deletion strains, locus YNL322C, strain KRE1, stronger effect = lower value
[23] = S. cerevisiae deletion strains, locus YNR030W, strain Alg12, stronger effect = lower value
[24] = S. cerevisiae deletion strains, locus YOL006C, strain TOP1, stronger effect = lower value
[25] = S. cerevisiae deletion strains, locus YPL055C, strain LGE1, stronger effect = lower value
[26] = S. cerevisiae deletion strains, locus YPL241C, strain CIN2, stronger effect = lower value
[27] = S. cerevisiae deletion strains, locus YPR135W, strain CTF4, stronger effect = lower value
[28] = S. cerevisiae strains, strain wild type, stronger effect = lower value
[29] = S. cerevisiae deletion strains, locus YCL061C, strain MRC1, stronger effect = lower value

Measured: normalized growth

CSc1ncc(C#N)c2nc(-c3ccc(N(C)C)cc3)nn12
inactive: [1] 1.01 | [2] 0.991 | [3] 0.974 | [4] 0.966 | [5] 1 | [6] 0.983 | S. cerevisiae deletion strains, locus YGR229C, strain SMI1, stronger effect = lower value 1 | [7] 1 | [8] 1.05 | [9] 1.01 | [10] 0.975 | [11] 0.994 | [12] 1.01 | [13] 1.08 | [14] 1.02 | [15] 1.02 | [16] 1.09 | [17] 1.05 | [18] 1.01 | [19] 1.01 | [20] 0.985 | [21] 1.04 | [22] 1 | [23] 1.03 | [24] 1.04 | [25] 1.01 | [26] 1.01 | [27] 0.968 | [28] 1

O=S(=O)(Oc1ccc(OCc2ccccc2)cc1)c1cc(Cl)cc(Cl)c1
inactive: [1] 1.01 | [2] 1.01 | [29] 1.01 | [3] 0.987 | [4] 1 | [5] 0.959 | [6] 1 | [7] 0.881 | [8] 0.983 | [9] 1 | [10] 1.01 | [11] 1.01 | [13] 1.01 | [14] 1.01 | [15] 0.943 | [16] 0.985 | [17] 0.966 | [18] 0.993 | [19] 1.01 | [20] 0.998 | [21] 1.01 | [22] 1 | [23] 0.998 | [24] 0.779 | [25] 0.969 | [26] 1 | [27] 0.988 | [28] 1

Fc1cc(F)cc(COc2cc(Cl)cc(Cl)c2)c1
active: [7] 0.522 | [26] 0.832
inactive: [1] 1 | [2] 0.987 | [29] 0.96 | [3] 1.01 | S. cerevisiae deletion strains, locus YDL134C, strain PPH21, stronger effect = lower value 0.992 | [4] 0.885 | [5] 1.01 | [6] 0.96 | [8] 0.959 | [9] 0.968 | [10] 0.985 | [11] 0.913 | [12] 0.967 | [13] 1.01 | [14] 0.972 | [15] 0.822 | [16] 0.943 | [17] 1.01 | [18] 0.984 | [19] 0.97 | S. cerevisiae deletion strains, locus YMR307W, strain GAS1, stronger effect = lower value 0.739 | [20] 1 | [21] 0.919 | [22] 0.987 | [23] 0.928 | [24] 0.8 | [25] 0.922 | [27] 0.886 | [28] 0.96
